Experimental data as given in the supplement of paper PMC10720658.
± gives the standard deviation of the averaged measurements.

These compounds were tested on AEK1 (Tb927.3.2440) (assay: percent reduction in TR-FRET probe signal relative to DMSO control; higher = stronger displacement of ATP-site probe (binding)). Details: 1 µM; incubation time 1 h.
With `COc1cc2c(Oc3ccc(NC(=O)C4(C(=O)Nc5ccc(F)cc5)CC4)cc3F)ccnc2cc1OCCCN1CCOCC1` the “percent reduction in TR-FRET probe signal” value (shortened to “percent reduction”) was 56 ± 11%. For `Cc1cc(Nc2cc(CN3CCOCC3)c3nc(C)c(Cc4ccc(Cl)cc4F)n3n2)n[nH]1`, the “percent reduction” value was 49 ± 10%. With `NC[C@@](O)(c1ccc(Cl)cc1)c1ccc(-c2cn[nH]c2)cc1` the “percent reduction” value was 11 ± 16%. `CCc1nc(-c2cccc(C)c2)c(-c2ccnc(NC(=O)c3ccccc3)c2)s1` was tested, and the “percent reduction” value was -2.96 ± 11%. In the case of `Cc1ccccc1CN1C2=NCCN2C(=O)C2=C1CCN(Cc1ccccc1)C2` [TIC10 Analogue], the “percent reduction” value is reported as -7.4 ± 3.3%. With `CO[C@H]1CC[C@H](N2C(=O)CNc3ncc(-c4ccc(C(C)(C)O)nc4)nc32)CC1` the “percent reduction” value was -4.45 ± 1.6%. For `CCN(C)S(=O)(=O)Nc1ccc(F)c(C(=O)c2c[nH]c3ncc(-c4cnc(C5CC5)nc4)cc23)c1F`, the “percent reduction” value was -1.7 ± 4%. In the case of `Cc1c[nH]c(-c2cnc(NCCNc3ccc(C#N)cn3)nc2-c2ccc(Cl)cc2Cl)n1`, the “percent reduction” value is reported as 2.8 ± 12%. In the case of `O=C(NCCO)c1cccc(-c2cc(Nc3ccc(OC(F)(F)F)cc3)ncn2)c1`, the “percent reduction” value is reported as 13.3 ± 16%. With `C=CC(=O)Nc1ccc(CN2C(=O)N(c3cc(OC)cc(OC)c3)Cc3cnc(Nc4ccc(N5CCN(C)CC5)cc4)nc32)cc1` the “percent reduction” value was 4.12 ± 14%. In the case of `O=C1Nc2ccc(I)cc2/C1=C/c1cc(Br)c(O)c(Br)c1`, the “percent reduction” value is reported as 8.22 ± 8.7%. For `CNC(=O)c1cc(Oc2ccc(NC(=O)Nc3ccc(Cl)c(C(F)(F)F)c3)c(F)c2)ccn1` [Regorafenib (BAY 73-4506)], the “percent reduction” value was 11.5 ± 5.7%. In the case of `COc1cc(Nc2nc3ccccc3nc2NS(=O)(=O)c2ccc(NC(=O)c3ccc(C)c(OC)c3)cc2)cc(OC)c1`, the “percent reduction” value is reported as 18.9 ± 14%. `CCN1CCN(Cc2ccc(Nc3ncc(F)c(-c4cc(F)c5nc(C)n(C(C)C)c5c4)n3)nc2)CC1` was tested, and the “percent reduction” value was -4.88 ± 6.8%. `C[C@@H](Oc1cc(-n2cnc3ccc(CN4CCN(C)CC4)cc32)sc1C(N)=O)c1ccccc1C(F)(F)F` was tested, and the “percent reduction” value was 2.7 ± 0.28%. For `CCc1cccc(CC)c1NC(=O)N1Cc2[nH]nc(NC(=O)c3ccc(N4CCN(C)CC4)cc3)c2C1`, the “percent reduction” value was 29.3 ± 8.1%. With `Nc1cc(C(F)(F)F)c(-c2cc(N3CCOCC3)nc(N3CCOCC3)n2)cn1` [BKM120 (NVP-BKM120, Buparlisib)] the “percent reduction” value was 8.62 ± 16%. In the case of `N#Cc1ccc2[nH]c(O)c(-c3ccc(CN4CCOCC4)cn3)c2c1`, the “percent reduction” value is reported as -12.4 ± 8.1%. For `COc1cccc(-n2c(=O)[nH]c3cc(Cl)n(-c4ccc(-c5cccc(OC)c5O)cc4)c3c2=O)c1`, the “percent reduction” value was -7.49 ± 2.1%. In the case of `COc1ncc(-c2ccc3nccc(-c4ccnnc4)c3c2)cc1NS(=O)(=O)c1ccc(F)cc1F`, the “percent reduction” value is reported as 3.02 ± 16%. With `CCn1c(=O)c(-c2ccc(-c3cncs3)cc2Cl)cc2cnc(Nc3ccc(N4CCN(C)CC4)cc3)nc21` the “percent reduction” value was 43.6 ± 6.3%. `CCC[C@H](NC(=O)/C(C#N)=C/c1cccc(Br)n1)c1ccccc1` [Degrasyn (WP1130)] was tested, and the “percent reduction” value was 2.37 ± 17%. `N#Cc1c(NC(=O)c2cccc3ccccc23)sc2c1CCCC2` [JNK Inhibitor IX] was tested, and the “percent reduction” value was -3.71 ± 5.5%. With `CCOc1cc(N2CCC(O)CC2)ccc1Nc1ncc2c(n1)N(C)c1ccccc1C(=O)N2C` the “percent reduction” value was -8.09 ± 7.7%. For `O=C(Nc1ccccc1C(=O)NC1CCCCNC1=O)c1cc2ccccc2s1` (stereo not drawn), the “percent reduction” value was -0.533 ± 1.2%. `COc1cc2c(c(OC)c1OC)-c1c(cc3c(c1OC)OCO3)C[C@@H](C)[C@@H](C)C2` [Schisandrin B (Sch B)] was tested, and the “percent reduction” value was 13.6 ± 28%. In the case of `O=C1NC(=O)/C(=C/c2cccc(C(F)(F)F)c2)S1`, the “percent reduction” value is reported as -3.02 ± 1.9%. In the case of `COc1cc2nccc(Oc3ccc(NC(=O)C4(C(=O)Nc5ccc(F)cc5)CC4)cc3)c2cc1OC.O=C(O)C[C@H](O)C(=O)O` [Cabozantinib malate (XL184)], the “percent reduction” value is reported as 4.34 ± 3.9%. `Cc1ccc(NC(=O)c2cccc(C(C)(C)C#N)c2)cc1Nc1ccc2ncn(C)c(=O)c2c1` was tested, and the “percent reduction” value was -9.01 ± 3.1%. In the case of `O=C(Nc1cc(C(F)(F)F)cc(C(F)(F)F)c1)c1cc(Cl)ccc1O`, the “percent reduction” value is reported as 8.68 ± 3.7%. In the case of `Cc1c(NC(=O)c2ccc(C(C)(C)C)cc2)cccc1-c1cn(C)c(=O)c(Nc2ccc(C(=O)N3CCOCC3)cc2)n1`, the “percent reduction” value is reported as -8 ± 7.8%. For `O=C(c1ccc(Nc2nccc(-c3cc4ccccc4s3)n2)cc1)N1CCC(N2CCCC2)CC1` [IKK-16 (IKK Inhibitor VII)], the “percent reduction” value was 4.07 ± 9.4%. In the case of `CNC(=O)c1cccc(-c2ccc3c(N4CCOC[C@@H]4C)nc(N4CCOC[C@@H]4C)nc3n2)c1` [Vistusertib (AZD2014)], the “percent reduction” value is reported as 9.57 ± 9.3%. `C=CC(=O)Nc1cccc(Nc2nc(Nc3ccc(Oc4ccnc(C(=O)NC)c4)cc3)ncc2F)c1` was tested, and the “percent reduction” value was -4.93 ± 4.3%. `C1=C/COCc2cc(ccc2OCCN2CCCC2)Nc2nccc(n2)-c2cccc(c2)COC/1` [Pacritinib (SB1518)] was tested, and the “percent reduction” value was -2.95 ± 9.1%. For `C=CC(=O)Nc1cccc(Oc2nc(Nc3ccc(N4CCN(C)CC4)cc3)ncc2Cl)c1`, the “percent reduction” value was 1.06 ± 9.5%. For `Cl.Cl.OC(c1cc(-c2ccc(Cl)cc2)nc2ccccc12)C1CCCCN1` (stereo not drawn) [Vacquinol-1], the “percent reduction” value was -5.59 ± 3.7%. `C=CC(=O)Nc1cccc(Sc2nc(Nc3ccc(N4CCN(C)CC4)cc3)ncc2Cl)c1` was tested, and the “percent reduction” value was 3.76 ± 18%.
